Columns and labels:
Test in all cases: yeast three-hybrid, YBZ-1, SC-Leu-His + 0.5 mM 3-AT, 4 days
Conditions in all cases: tags: N-Gal4 AD-HA kept; label: inside an RPR1-promoter hybrid RNA with tandem MS2 sites; ssRNA
PUM1 PUF domain R1-TMR = PUM1 PUF domain R1-TMR (Homo sapiens, UniProt Q14671 828-1176, S863T;R864M;Q867R)
In short: (§1)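 A centromeric plasmid in strain YBZ-1 co-expressed Pumilio-1 PUF domain libraries, randomized at the three base-contacting residues of each repeat, with matching RNA elements; the strain carries a LexA–MS2 coat fusion and a HIS3 reporter. After four days on SC-Leu (input) or SC-Leu-His + 0.5 mM 3-AT (selection), the repeat regions were PCR-amplified and Illumina-sequenced. The interaction score is the log change in variant frequency from input to selection, using log2 and a pseudocount of 1 where absent.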

PUM1 PUF domain R1-GCR = PUM1 PUF domain R1-GCR (Homo sapiens, UniProt Q14671 828-1176, S863G;R864C;Q867R)
In short: as §1

PUM1 PUF domain R8-RHI = PUM1 PUF domain R8-RHI (Homo sapiens, UniProt Q14671 828-1176, N1122R;Y1123H;Q1126I)
In short: as §1

PUM1 PUF domain R5-RGP = PUM1 PUF domain R5-RGP (Homo sapiens, UniProt Q14671 828-1176, C1007R;R1008G;Q1011P)
In short: as §1

PUM1 PUF domain R5-FKR = PUM1 PUF domain R5-FKR (Homo sapiens, UniProt Q14671 828-1176, C1007F;R1008K;Q1011R)
In short: as §1

PUM1 PUF domain R5-KND = PUM1 PUF domain R5-KND (Homo sapiens, UniProt Q14671 828-1176, C1007K;R1008N;Q1011D)
In short: as §1

PUM1 PUF domain R6-VYG = target: T1, PUM1 PUF domain R6-VYG (Homo sapiens, UniProt Q14671 828-1176, N1043V;Q1047G)
T1 sequence: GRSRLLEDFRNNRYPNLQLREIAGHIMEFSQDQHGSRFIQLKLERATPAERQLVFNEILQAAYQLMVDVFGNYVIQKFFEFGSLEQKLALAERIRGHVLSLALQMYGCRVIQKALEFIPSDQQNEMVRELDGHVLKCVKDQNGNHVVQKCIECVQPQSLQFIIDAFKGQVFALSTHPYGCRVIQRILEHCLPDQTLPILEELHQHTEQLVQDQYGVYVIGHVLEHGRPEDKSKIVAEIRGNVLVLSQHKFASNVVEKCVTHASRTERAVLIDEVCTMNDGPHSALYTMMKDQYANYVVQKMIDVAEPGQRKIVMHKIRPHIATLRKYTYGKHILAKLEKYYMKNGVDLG
In short: as §1

PUM1 PUF domain R7-RSN = PUM1 PUF domain R7-RSN (Homo sapiens, UniProt Q14671 828-1176, S1079R;N1080S;E1083N)
In short: as §1

PUM1 PUF domain R3-SME = PUM1 PUF domain R3-SME (Homo sapiens, UniProt Q14671 828-1176, C935S;R936M;Q939E)
In short: as §1

GGCUAGAACUAGUGGAUCCCCCGGCGCCCGGCGGCUCGAGCCCGGGUAAGUGUAAAUCGUCUGCAUGCCGCCGGGCGCCAUGCCUGCAGGUCGACUCUAGAAAACAUG
binding signal (PUM1 PUF domain R1-TMR): 2.55 log2 enrichment (interaction score) | binding signal (PUM1 PUF domain R1-GCR): 2.53 log2 enrichment (interaction score)

GGCUAGAACUAGUGGAUCCCCCGGCGCCCGGCGGCUCGAGCCCGGGUAAGCGUAAAUAGUCUGCAUGCCGCCGGGCGCCAUGCCUGCAGGUCGACUCUAGAAAACAUG
binding signal (PUM1 PUF domain R8-RHI): 5.37 log2 enrichment (interaction score)

GGCUAGAACUAGUGGAUCCCCCGGCGCCCGGCGGCUCGAGCCCGGGUAAGUGUCAAUAGUCUGCAUGCCGCCGGGCGCCAUGCCUGCAGGUCGACUCUAGAAAACAUG
binding signal (PUM1 PUF domain R5-RGP): 2.99 log2 enrichment (interaction score) | binding signal (PUM1 PUF domain R5-FKR): 3.62 log2 enrichment (interaction score) | binding signal (PUM1 PUF domain R5-KND): 3.62 log2 enrichment (interaction score)

GGCUAGAACUAGUGGAUCCCCCGGCGCCCGGCGGCUCGAGCCCGGGUAAGUGUAAAUAGUCUGCAUGCCGCCGGGCGCCAUGCCUGCAGGUCGACUCUAGAAAACAUG
binding signal (PUM1 PUF domain R6-VYG): 1.61 log2 enrichment (interaction score)

GGCUAGAACUAGUGGAUCCCCCGGCGCCCGGCGGCUCGAGCCCGGGUAAGUGAAAAUAGUCUGCAUGCCGCCGGGCGCCAUGCCUGCAGGUCGACUCUAGAAAACAUG
binding signal (PUM1 PUF domain R6-VYG): 5.61 log2 enrichment (interaction score)

GGCUAGAACUAGUGGAUCCCCCGGCGCCCGGCGGCUCGAGCCCGGGUAAGUGUAAAUUGUCUGCAUGCCGCCGGGCGCCAUGCCUGCAGGUCGACUCUAGAAAACAUG
binding signal (PUM1 PUF domain R1-GCR): 1.58 log2 enrichment (interaction score)

GGCUAGAACUAGUGGAUCCCCCGGCGCCCGGCGGCUCGAGCCCGGGUAAGUGUUAAUAGUCUGCAUGCCGCCGGGCGCCAUGCCUGCAGGUCGACUCUAGAAAACAUG
binding signal (PUM1 PUF domain R5-FKR): 2.17 log2 enrichment (interaction score)

GGCUAGAACUAGUGGAUCCCCCGGCGCCCGGCGGCUCGAGCCCGGGUAAGUUUAAAUAGUCUGCAUGCCGCCGGGCGCCAUGCCUGCAGGUCGACUCUAGAAAACAUG
binding signal (PUM1 PUF domain R7-RSN): 3.1 log2 enrichment (interaction score)

GGCUAGAACUAGUGGAUCCCCCGGCGCCCGGCGGCUCGAGCCCGGGUAAGUCUAAAUAGUCUGCAUGCCGCCGGGCGCCAUGCCUGCAGGUCGACUCUAGAAAACAUG
binding signal (PUM1 PUF domain R7-RSN): 1.34 log2 enrichment (interaction score)

GGCUAGAACUAGUGGAUCCCCCGGCGCCCGGCGGCUCGAGCCCGGGUAAGUGUAAGUAGUCUGCAUGCCGCCGGGCGCCAUGCCUGCAGGUCGACUCUAGAAAACAUG
binding signal (PUM1 PUF domain R3-SME): 3.43 log2 enrichment (interaction score)
